# PHOSPHO1 inh – PubChem AID 1565; Phosphoethanolamine/phosphocholine phosphatase (Homo sapiens), Q8TCT1; recombinant PHOSPHO1, absorbance phosphatase assay; inhibition, % at 13.3 µM; 1.1% of 290,000 active; in the data active means inhibition above about 60%
# MLLE-PAM2 inh – inhibitors of PABP1 MLLE–PAM2 peptide binding, primary screen, biochemical, fluorescence polarization, FITC-PAM2, GST-MLLE. inhibition, % at 20 µM. 0.36% of 360,000 active. Polyadenylate-binding protein 1 (Homo sapiens), P11940; in the data active means inhibition above about 35%, passing the limit was not always enough;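 further: plate controls were DMSO wells with GST-MLLE for no effect and wells lacking GST-MLLE protein for full effect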
# eIF4H FP inh – human eIF4H binding inhibitors, primary screen, translation initiation inhibitor project, biochemical, uHTS, fluorescence polarization | Eukaryotic translation initiation factor 4H (Homo sapiens), Q15056 | eIF4H fluorescence polarization binding assay | inhibition, % at 35 µM | 0.94% of 290,000 active;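 further: calls also rest on retests at 20 µM and on dose response follow-up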
# APOBEC3G inh – APOBEC3G DNA deaminase inhibitors, primary screen, biochemical, fluorescence, single-stranded DNA substrate, uHTS | DNA dC->dU-editing enzyme APOBEC-3G (Homo sapiens), Q9HC16 | recombinant A3G, ssDNA deamination FAM/TAMRA fluorescence | inhibition, % at 20 µM | 0.28% of 330,000 active;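 active means inhibition of at least 40% at 20 µM, with no more than 30% in the related APOBEC3A deaminase screen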;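 further: plate controls were DMSO wells with A3G for no effect and wells lacking A3G enzyme for full effect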
# Target sequence (Q9HC16 whole entry, looked up): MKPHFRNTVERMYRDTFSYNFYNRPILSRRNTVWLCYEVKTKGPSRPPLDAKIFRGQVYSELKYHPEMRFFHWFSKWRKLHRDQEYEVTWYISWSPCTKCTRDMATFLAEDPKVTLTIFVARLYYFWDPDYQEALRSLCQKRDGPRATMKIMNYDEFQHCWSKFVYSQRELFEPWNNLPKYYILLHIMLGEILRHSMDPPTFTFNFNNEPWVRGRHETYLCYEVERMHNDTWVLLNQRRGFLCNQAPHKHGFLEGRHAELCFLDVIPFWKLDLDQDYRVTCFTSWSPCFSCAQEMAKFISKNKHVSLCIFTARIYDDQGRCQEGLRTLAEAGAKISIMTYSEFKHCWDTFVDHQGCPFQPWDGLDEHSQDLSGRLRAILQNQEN
# PABP polyA inh – PABP poly(A) RNA binding inhibitors, primary screen, biochemical, fluorescence polarization, uHTS; Polyadenylate-binding protein 1 (Homo sapiens), P11940; calls only at 35 µM; 1% of 290,000 active; AID 2014, 2009;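 further: calls also rest on retests at 20 µM and on dose response follow-up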
# APOBEC3A inh – APOBEC3A ssDNA deaminase inhibitors, primary screen, selectivity assay for APOBEC3G inhibitor project, biochemical, FAM/TAMRA oligo cleavage fluorescence; recombinant A3A, FAM/TAMRA ssDNA deamination fluorescence; 0.41% of 330,000 active; AID 493011, 2011; DNA dC->dU-editing enzyme APOBEC-3A (Homo sapiens), P31941; inhibition, % at 20 µM;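 active means at least 40% inhibition at 20 µM here, with at most 30% in a related deaminase screen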;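 further: plate controls were A3A with DMSO for no effect and wells lacking A3A enzyme for full effect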
# Starred values were filed as active, the others as inactive; i = inactive; ? = inconclusive; nt = no result given; + = active, no number. This is a sample that favours compounds with a hit; in the whole collection about 2.6% have one here. Unless noted, how the calls were made is not given here.
SMILES,PHOSPHO1 inh,MLLE-PAM2 inh,eIF4H FP inh,APOBEC3G inh,PABP polyA inh,APOBEC3A inh
Cc1ccc(OCC(=O)Nc2ccc([N+](=O)[O-])cn2)cc1C,nt,8.7,nt,-3.3,nt,2.1
O=P(OCC1CC1)(c1ccccc1)c1ccccc1,-16.9,2.5,-2.1,-6.6,+,-2.6
COc1cc(-c2cc(C(=O)Nc3ccccc3N3CCOCC3)c3ccccc3n2)cc(OC)c1OC,28.3,5.0,5.7,-1.0,i,4.1
CCOC(=O)c1nnn(-c2nonc2N)c1COc1ccc(F)cc1,0.2,4.6,-2.2,-1.6,i,0.1
CCN(CC(=O)Nc1cc(Cl)ccc1C)C(=O)c1ccc(=O)n(Cc2ccccc2)n1,61.7*,2.7,-1.4,-0.1,i,3.7
CC(NC(=O)COC(=O)c1cc([N+](=O)[O-])ccc1N1CCOCC1)c1ccccc1 (centres undefined),61.0*,0.2,1.9,-0.1,i,-0.5
O=C(NC(=S)Nc1ccc(CN2CCOCC2)cc1)c1ccc([N+](=O)[O-])cc1,-1.0,51.6*,-5.4,-0.6,i,-0.3
O=S(=O)(Nc1nc2ccccc2nc1NCC1CCCO1)c1cc(Cl)ccc1Cl (centres undefined),20.0,6.6,1.5,-4.5,i,-2.1
Cc1ccc(NC(=O)CC2SC(=O)N(c3ccccc3)C2=O)cc1 (centres undefined),1.5,44.5*,-0.5,-1.5,i,-3.3
Cc1ccccc1C(=O)Oc1ccc(Sc2ccc(O)cc2)cc1,-1.4,nt,1.1,-9.1,i,-5.9
Cc1ccccc1OCCOc1cccc(/C=N/NC(=O)Cc2nnc(N)s2)c1,1.4,3.8,-15.3,-3.8,i,-4.8
COc1ccccc1-n1cc(-c2ccc([N+](=O)[O-])cc2)[nH]c1=S,16.2,39.5*,-1.2,-6.5,i,3.3
CCc1nc2ccccc2n1CC1CC1(Cl)Cl (centres undefined),-5.3,-13.8,-6.5,-7.8,i,-3.6
O=C(O)CCN1C(=O)/C(=C\c2ccc(-c3nc4ccccc4s3)o2)SC1=S,94.5*,-78.6,101.3*,16.5,+,20.4
O=C(CC1SC2=NCCN2C1=O)Nc1ccccc1 (centres undefined),10.8,-7.9,1.6,-0.9,i,-0.4
Cc1ccc(OCc2nnc(SCC(=O)CC(=O)Nc3ccccc3)o2)cc1,73.4*,-121.8,-1.6,-6.2,i,-1.9
COC(=O)c1c(-c2ccccc2)c[nH]c1C,7.6,8.6,1.3,-1.0,i,1.6
O=C(c1nc2ccccn2c1CN1CCCC(O)C1)N1CCN(C2CCCCC2)CC1 (centres undefined),37.7,42.2*,22.4,-8.1,i,-7.8
Nc1ccc2oc3ccc(N)cc3c(=O)c2c1,19.3,16.3,79.0*,16.1,+,5.8
Cn1c(=O)oc2cc(S(=O)(=O)N3CCOCC3)ccc21,16.5,-5.2,-9.7,1.9,i,1.2
CCCCc1c(O)c2ccccc2n(CCCC)c1=O,11.7,8.4,6.9,-3.2,i,-2.5
Cc1cc(C(=O)Nc2ncn[nH]2)ccc1[N+](=O)[O-],2.4,-4.5,-4.9,-6.7,i,3.4
CNc1cccc2c1C(=O)c1ccccc1C2=O,9.1,41.1*,78.3*,nt,+,nt
COc1ccc(CCNC(=O)CSc2ccc(-c3ccco3)nn2)cc1OC,-22.9,8.7,4.4,1.3,i,0.1
COCCn1c(SCCN2CCOCC2)nc2c1c(=O)[nH]c(=O)n2C,63.2*,17.5,-12.3,12.2,i,-1.4
SMILES,PHOSPHO1 inh,MLLE-PAM2 inh,eIF4H FP inh,APOBEC3G inh,PABP polyA inh,APOBEC3A inh
O=C(/C=C/c1ccco1)N/C(=C\c1ccco1)C(=O)NCCc1nc2ccccc2[nH]1,-9.3,-2.9,77.0*,-2.1,+,2.6
Nc1ccc(-c2nc3ccccc3s2)cn1,13.0,3.7,12.0,-8.4,i,-4.6
CCN1CCN(c2ccc(S(=O)(=O)N3CCCCC3)cc2NC(=O)COc2ccc(Cl)cc2)CC1,nt,-102.6,nt,4.3,nt,36.7
C[C@@H]1CN([C@@H](C)CO)C(=O)c2cc(C#Cc3cccc(F)c3)cnc2O[C@@H]1CN(C)CC1CCOCC1,nt,-55.0,nt,nt,nt,nt
CCn1c2ccccc2c2cc(NC(=O)c3coc(=O)c(Br)c3)ccc21,-5.5,104.2,105.1*,1.2,i,-7.2
Cc1nnc(SCC(=O)c2cc(C)n(C3CC3)c2C)s1,104.8*,16.4,9.1,-3.4,i,2.5
Clc1ccc(/C=N/N2CCCCC2)cc1,65.4*,-11.1,-13.2,-3.1,i,-2.7
C#CCOCCOCCOCCNc1nc(N2CCN(C(=O)Cn3cc(CC(C)O)nn3)CC2)nc(N2CCN(C(=O)[C@H](CCCCN)n3cc(CCCC)nn3)CC2)n1 (some centres undefined),nt,-8.0,nt,nt,nt,nt
O=C1CN(C(=O)CSc2nc(-c3ccccc3)cs2)c2ccccc2N1,11.8,6.4,1.8,2.4,i,-0.4
O=[N+]([O-])c1ccc(N2CCOCC2)cc1SCc1ccco1,2.6,5.3,85.9*,-8.3,+,-4.4
O=Cc1cccc(OCc2cccc3ccccc23)c1,42.0,6.8,-4.2,-8.6,i,-1.1
N#C/C(=C\N1CCOCC1)C(N)=O,27.7,11.7,-0.6,1.2,i,-1.9
Cc1ccc2[nH]c(=O)c(CN(c3cccc(C)c3C)S(=O)(=O)c3ccccc3)cc2c1,31.5,-14.7,-10.3,-7.9,i,-4.0
Cc1cc(OC(C)C(=O)NC(Cc2c[nH]c3ccc(O)cc23)C(=O)O)c2c(C)cc(=O)oc2c1 (centres undefined),13.5,6.9,55.8,6.2,i,5.0
CCOC(=O)C1(CCOc2ccccc2)CCN(Cc2ccc3nonc3c2)CC1,68.4*,6.7,-1.9,-5.6,i,-2.0
CC1=NN(C(N)=S)C(=O)C1N=Nc1ccccc1Cl (centres undefined),13.0,23.0,12.2,-6.1,i,0.0
Nc1nc2ccc([N+](=O)[O-])cc2[nH]1,-9.9,-2.6,-1.7,-0.8,i,2.2
Cc1ccc(-n2nc(-c3ccco3)cc2C(=O)O)cc1,24.8,13.5,93.8*,47.2,+,86.0
COCCSc1ccccc1C(=O)Nc1cc([N+](=O)[O-])ccc1OC,12.6,2.6,-0.6,-2.6,i,-1.0
CC(C)(C)C#CC(CCc1ccccc1)OS(N)(=O)=O (centres undefined),-18.6,nt,-9.3,-3.1,i,-7.4
